Screening data: PubChem BioAssay, National Center for Advancing Translational Sciences (NCATS)
HTT ATP protect = qHTS Multiplex Assay to Identify Dual Action Probes in a Cell Model of Huntington: Cytoprotection (ATP) | PC12 HTT-Q103 induced, cytoprotection, ATP luminescence, 40 h | Potency, µM (titrated, usually from 56.4 µM), for inactives: cytoprotection (ATP increase), most hits filed as activators | 230,000 compounds, 0.14% hits | AID 1471, 2008; also: potency is read from the fitted curve at half-maximal effect; % of control where 0% means no effect; nearly all actives have a fitted effect of over 45% in size
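Compounds were screened for protection of PC12 cells against cell death after tebufenozide induction (100 nM final) of mutant Huntingtin exon 1 (Q103) fused to GFP.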
ALDH1A1 block = qHTS Assay for Inhibitors of Aldehyde Dehydrogenase 1 (ALDH1A1). AID 1030, 2008. Potency, µM (highest dose often 75.3 µM), for the others: top-dose activity, negative = inhibition, usual class: inhibitors. Aldehyde dehydrogenase 1A1 (Homo sapiens), P00352. 220,000 compounds, 7.3% hits. Purified ALDH1A1, NADH fluorescence, propionaldehyde substrate; active = well fitted inhibition curve with a large enough effect, not every such curve was filed as active; inconclusive = small, poorly fitted or top-dose-only effect, or another doubt; inactive = no such curve, though single readings can be large or run the other way;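 also: potency is read from the fitted curve at half-maximal effect; plate controls were no enzyme wells and a reference inhibitor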
HTT aggregate = qHTS Multiplex Assay to Identify Dual Action Probes in a Cell Model of Huntington: Aggregate Formation (GFP) | PC12 HttQ103-GFP aggregates, Acumen cytometry, 40 h | Potency, µM (doses to about 46.1 µM), inactives show top-dose activity change, negative = inhibition, actives largely listed as inhibitors | 220,000 compounds, 1.1% hits | AID 1688, 2009; also: potency is read from the fitted curve at half-maximal effect; % is scaled to controls: 0 for no effect and ±100 for the full control effect; nearly all actives have a fitted effect of over 60% in size
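Aggregate formation scored by laser-scanning cytometer (488 excitation, 500–530 emission) in lysed PC12 cells expressing Q103-GFP after 100 nM tebufenozide induction; library tested in dose series, with ATPLite reagent added in the multiplex.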
HPGD inh = qHTS Assay for Inhibitors of HPGD (15-Hydroxyprostaglandin Dehydrogenase). 15-hydroxyprostaglandin dehydrogenase [NAD(+)] (Homo sapiens), P15428. purified HPGD, NADH fluorescence kinetic, PGE2 substrate. Potency, µM, for inactives: at the highest dose activity change, negative = inhibition, usual class: inhibitors. 150,000 compounds, 4.3% hits. AID 894, 2007; active = well fitted inhibition curve with a large enough effect, not every such curve was filed as active; inconclusive = small, poorly fitted or top-dose-only effect, or another doubt; inactive = no such curve, though single readings can be large or run the other way; also: potency is read from the fitted curve at half-maximal effect; % is scaled to controls: 0 for no effect and ±100 for the full control effect
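20 nM HPGD preincubated 15 min at room temperature with compound in 50 mM Tris-HCl pH 8, 0.01% Tween 20. Started with 1 mM NAD+ and 30 uM prostaglandin E2; NADH fluorescence (360/450 nm) read 5 times over 30-s intervals, last minus first.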
PNC assembly inh = High Content Assay for Compounds that inhibit the Assembly of the Perinucleolar Compartment; activity change (PNC), negative = inhibition, % at 10 µM; 140,000 compounds, 3.1% hits; PC3M PTB-GFP, PNC prevalence imaging, 16 h; stronger effect = lower value;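 active = readout at or below -70, meaning at least 70% loss of cells showing the perinucleolar compartment, a nuclear body marking cancer cells; inconclusive = readout between -30 and a set limit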;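 also: plate controls were DMSO wells for no effect and camptothecin positive control wells for full effect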
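Read-out is percentage of cells bearing a perinucleolar compartment, from automated 20x imaging of fixed, Hoechst-stained PC3M PTB-GFP cells. Cells were seeded 4 h, then exposed 16 h to compound (23 nl of library stock) in duplicate plates.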
CBFb RUNX1 block = qHTS Assay for Compounds Blocking the Interaction Between CBF-beta and RUNX1 for the Treatment of Acute Myeloid Leukemia | AlphaScreen CBFb-His/RUNX1-biotin binding, biochemical | 230,000 tested, under 10 active | Potency, µM (top dose mostly 59.8 µM), for inactives: top-dose activity, negative = inhibition, most hits filed as inhibitors | Runt-related transcription factor 1 (Homo sapiens) + Core-binding factor subunit beta … | AID 1477, 2009; also: % of control where 0% means no effect
Target sequence (Q01196 whole entry, looked up): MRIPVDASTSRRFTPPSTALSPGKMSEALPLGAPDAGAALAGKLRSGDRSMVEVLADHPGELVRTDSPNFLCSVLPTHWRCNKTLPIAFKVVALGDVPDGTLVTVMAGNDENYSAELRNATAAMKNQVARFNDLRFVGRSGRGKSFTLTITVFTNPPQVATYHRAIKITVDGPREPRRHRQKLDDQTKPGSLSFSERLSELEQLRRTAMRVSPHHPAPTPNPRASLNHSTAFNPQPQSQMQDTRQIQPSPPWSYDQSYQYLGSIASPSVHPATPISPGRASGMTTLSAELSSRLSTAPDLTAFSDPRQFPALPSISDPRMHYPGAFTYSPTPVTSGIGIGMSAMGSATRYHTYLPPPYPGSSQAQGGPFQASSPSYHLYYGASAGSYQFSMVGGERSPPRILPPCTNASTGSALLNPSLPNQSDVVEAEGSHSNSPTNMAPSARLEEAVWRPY
Target sequence (Q13951 whole entry, looked up): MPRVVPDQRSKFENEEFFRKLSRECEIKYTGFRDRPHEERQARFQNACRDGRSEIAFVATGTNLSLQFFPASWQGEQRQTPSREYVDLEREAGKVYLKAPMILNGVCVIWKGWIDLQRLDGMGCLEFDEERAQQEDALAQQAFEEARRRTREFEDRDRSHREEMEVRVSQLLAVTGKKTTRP
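His-tagged CBF-beta and biotinylated RUNX1 (30 nM each) were premixed 20 min at room temperature, exposed to compound for 15 min, then given nickel-chelate and streptavidin AlphaScreen beads (50 ng each). After 90 min, AlphaScreen signal was read.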
* marks the source's active call; other numbers are inactive results; ? = inconclusive; . = not tested or not shown; [ ] = remark or other dose. Only some compounds are listed: those with a hit (about 11% of all), similar ones and a draw of the others. Unless noted, calls follow the shape of the dose curve; as a rule, active = well fitted curve in the direction sought with a large enough effect; inconclusive = small, poorly fitted or top-dose-only effect, or another doubt; inactive = no such curve, though single readings can be large; an effect the other way counts as inactive or inconclusive.

SMILES | HTT ATP protect | ALDH1A1 block | HTT aggregate | HPGD inh | PNC assembly inh | CBFb RUNX1 block
NC(N)=Nc1ccc2[nH]c3c(c2c1)C[C@]1(O)[C@@H]2Cc4ccc(O)c5c4[C@]1(CCN2CC1CC1)[C@@H]3O5 | -44%[1.9 µM] | 25µM* | . | -14% | . | 6%[21.7 µM]
O=C(O)c1ccccc1C(=O)O | 2% | 28µM* | . | -11% | . | 2%[21.7 µM]
Cc1cnn(-c2cc(Oc3ccccc3)ncn2)c1 | -7% | 22µM* | 19% | . | -26 | 1%
Cc1cccc(C)c1OCc1n[nH]c(=S)n1N | 7%[10 µM] | 25µM* | 14% | . | . | 2%
Cc1cccc(N2C(=O)/C(=C/c3ccc(CN(CCC#N)S(C)(=O)=O)o3)C(=O)NC2=S)c1 | -6% | 20µM* | 7% | 22µM* | 48 | -16%
O=C1NC(=O)C(=Cc2coc3ccc(O)cc3c2=O)C(=O)N1 | -3%[10 µM] | 3.5µM* | 2%[9.22 µM] | . | . | 0%
CC(C)[C@@]1(NC(=O)[C@@H]2C=C3c4cccc5[nH]cc(c45)C[C@@H]3N(C)C2)O[C@]2(O)[C@H]3CCCN3C(=O)[C@H](Cc3ccccc3)N2C1=O | -6%[1.9 µM] | . | . | . | . | .
CN(C)CC1CSCCC1(O)c1ccccc1 (configuration not stated) | -1%[10 µM] | 13µM* | 7% | 1% | -27 | 2%
Cc1ccc(Cn2ccc(NC(=O)c3cc(-c4ccco4)on3)n2)cc1 | -10% | 18µM* | 10% | -14% | ? | -15%
CC1(C)C(=O)C=C[C@@]2(C)C1CC(O)[C@]1(C)C2CC[C@@]2(C)C(c3ccoc3)OC(=O)C3O[C@]312 (some centres not stated) | 0.79µM* | -3% | . | -7% | . | -6%
COC(=O)C1CN(C#N)N(c2ccc(Cl)cc2)C12c1ccccc1-c1ccccc12 (configuration not stated) | -97%[10 µM] | -6% | ? | 14µM* | ? | 11%
CC[C@H](CO)NC(=O)[C@H]1C=C2c3cccc4[nH]cc(c34)C[C@@H]2N(C)C1 | -8%[40.3 µM] | -11%[20.9 µM] | . | ? | . | ?
CCCCCCCCCCCCCC(=O)O[C@@H]1[C@@H](C)[C@@]2(O)[C@H](C=C(CO)C[C@]3(O)C(=O)C(C)=C[C@@H]23)[C@@H]2C(C)(C)C12OC(C)=O (some centres not stated) | -194% | -2% | . | . | . | 11%
c1ccc(Nc2ccc(Nc3ccccc3)cc2)cc1 | -102% | ? | . | -22% | . | ?
COc1ccc(OC)c(C2C(C#N)=C(N)Oc3c2c(C)nn3-c2ccc(C)cc2)c1 (configuration not stated) | 17%[10 µM] | ? | -14% | -28% | ? | -6%
Nc1ccccc1N=Cc1c(O)n(CCC2=CCCCC2)c(=O)[nH]c1=O | -34% | 2.8µM* | ? | . | ? | 2%
O=c1c2ccccc2nc(-c2ccco2)n1-c1ccncc1 | -22% | 28µM* | -14% | -16% | -6 | 19%
Cc1ccccc1-n1c(-c2ccc([N+](=O)[O-])cc2)nc2ccccc2c1=O | 6%[10 µM] | 7.9µM* | -2% | -2% | -17 | -12%
COc1cccc(CNC(=O)CSc2ccc(-c3ccco3)nn2)c1 | 4% | 13µM* | -15% | . | . | ?
Cc1ccc2c(c1)=C/C(=C\c1c(O)[nH]c(=S)[nH]c1=O)C(=O)N=2 | 7%[10 µM] | 3.5µM* | -21% | -15% | ? | -7%
C=CCn1c(O)c(C(CC)=NCc2ccc3c(c2)OCO3)c(=O)[nH]c1=O | -5%[10 µM] | . | 6%[9.22 µM] | . | . | 3%
CCOP(=O)(NC(C)C)Oc1ccc(SC)c(C)c1 (configuration not stated) | -1% | ? | . | 5.6µM* | . | 8%[21.7 µM]
O=C1C=C2C=CC3C[C@@]2(O1)C1CCCCN31 (some centres not stated) | 1.6µM* | -10% | . | 0% | . | -6%
CC(C)CCNC(=O)CNC(=O)[C@@H](C)NC(=O)[C@@H](N)Cc1ccc(O)cc1 | . | . | . | . | . | 18%
O=C(CNC(=O)c1ccc(Cl)cc1)OCC(=O)c1ccc2c(c1)OCCO2 | 3% | ? | -1% | -3% | -12 | 8%
SMILES | HTT ATP protect | ALDH1A1 block | HTT aggregate | HPGD inh | PNC assembly inh | CBFb RUNX1 block
CS(=O)(=O)O[C@H]1CN2CCC1CC2 | -7%[10 µM] | -1%[13.5 µM] | . | -1% | . | .
COc1cccc(Oc2c(C)oc3cc(OC(=O)N(C)C)ccc3c2=O)c1 | -4%[0.074 µM] | 22µM* | ? | -18% | 1 | 11%
CN1CCCC2(CCN(C(=O)Oc3ccccc3)CC2)C1 | 28% | -4% | . | -6% | . | .
CN(C)c1ccc2c(c1)N=C(c1ccco1)OP2(=S)N1CCOCC1 (configuration not stated) | -12% | 8.9µM* | 10% | 18µM* | 23 | -4%
Cc1ccc(S(=O)(=O)CC(C)(O)C(=O)Nc2cccc(C(F)(F)F)c2)cc1 (configuration not stated) | 30% | 4% | -1% | -3% | 8 | 3%
Cc1nnc(SCc2nc3ccccc3c(=O)n2-c2ccccc2Cl)n1N | -7% | 25µM* | 9% | -1% | ? | 5%
C[C@@H]1CC[C@H]2[C@H](C)[C@H]3CC[C@@]4(O)[C@@H]5CC(=O)[C@H]6CC(=O)CC[C@]6(C)[C@H]5C[C@H]4[C@@H]3CN2C1 | . | . | . | . | . | 9%
Cc1ncc(CN2CC=C(c3ccccc3)CC2)c(N)n1 | 10% | ? | . | -11% | . | 5%
CN1CCC[C@@H]1c1cccnc1.O=C(O)c1ccccc1O.O=C([OH2+])c1ccccc1O.O=C([OH2+])c1ccccc1O.O=C([OH2+])c1ccccc1O.[Cu] | -9%[10 µM] | ? | . | ? | . | .
CCOC(=O)C1=C(N)Oc2c(c(=O)oc3ccccc23)C12C(=O)N(C)c1ccccc12 (configuration not stated) | -15%[0.074 µM] | -7% | -9% | -3% | -23 | 4%
CNC(=O)NC(O)C(Cl)(Cl)Cl (configuration not stated) | 4% | . | 3% | . | . | .
COc1ccc(CCNCc2ccc(C)s2)cc1OC | -21% | 2% | 5% | . | . | -16%
C[C@@H]1C[C@@H]2[C@H]([C@H]3C=C(COC(=O)c4ccccc4)[C@@H](O)[C@]4(O)[C@@H](O)C(OC(=O)c5ccccc5)=C[C@@]14C3=O)C2(C)C | . | . | . | . | . | 12%
NC(N)=NCCN=C(N)N | -12%[10 µM] | -8%[13.5 µM] | . | -4% | . | .
COC(=O)[C@]1(C)CC[C@@]2(C)CC[C@@]3(C)C4=CC=C5C(=CC(=O)C(O)=C5C)[C@@]4(C)CC[C@@]3(C)C2C1 (some centres not stated) | -342% | -10% | . | 20µM* | . | 9%
O=C(O)C[C@H]1OCC=C2CN3CC[C@]45c6ccccc6N[C@@H]4[C@H]1[C@H]2C[C@H]35 | 19%[10 µM] | -8%[13.5 µM] | . | -7% | . | .
CC(C)(C)c1cc(C#N)cc(Br)c1OP(=O)(Oc1c(Br)cc(C#N)cc1C(C)(C)C)c1ccccc1 | -2%[10 µM] | 14%[13.5 µM] | . | -9% | . | .
